The results in this text go back to PubChem BioAssay.

Assay [1] deals with PRMT1 (protein arginine N-methyltransferase 1). Put plainly: PRMT1 binders on small-molecule microarrays, primary screen, biochemical, small-molecule microarray, 635 nm fluorescence (AID 1088).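 Further: binding of Prmt1 protein to compounds spotted on small-molecule microarray slides.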 Conditions: small-molecule microarray binding, higher = more signal.
A short description of assay [2]: yeast growth modulation, basal conditions, primary screen, YJM789 clinical isolate, OD600, 24 h (AID 1089).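 Further: growth of clinical yeast isolate S. cerevisiae YJM 789 seeded 1000 cells per well; test concentration not given here.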 The following applies: S. cerevisiae YJM789 growth, higher = more signal, called active from +8 up or from −8 down.
Assay [3] can be described thus: fission yeast growth modulation, primary screen, strain 972, OD600, 24 h, no modulator (AID 1090).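 Further: basal condition with compound alone and no growth modifier present; test concentration not given here.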 Conditions: S. pombe 972 growth, higher = more signal, called active from +8 up or from −8 down.
Assay [4] is described as follows: S. cerevisiae growth modulation with rapamycin, primary screen, strain BY4716, OD600, 96 h (AID 1091). Further: test concentration not given here. Conditions: higher = more signal, called active from +8 up or from −8 down.
Assay [5] addresses Torsin-1A-interacting protein 2 (Homo sapiens) (UniProt Q8NFQ8). Put plainly: LULL1 binders on small-molecule microarray, primary screen, cell lysate, human LULL1 lysate, 635/667 nm fluorescence (AID 1092).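 Further: probe is lysate of COS7 cells overexpressing human LULL1; score merges per-feature 667 nm fluorescence with signal-to-noise.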 Conditions: hLULL1 lysate binding, 635 nm fluorescence, higher = more signal.
Assay [6] can be described thus: E. coli growth modulation, two-sided OD650, primary screen, E. coli filamentation project, strain DRC41, 24 h (AID 1093).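 Further: MC1000 strain lacking acrAB efflux and sulA so SOS filamentation is blocked; test concentration not given here.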 Conditions: OD650, 24 h, higher = more signal, called active from +8 up or from −8 down.
Assay [7] can be described thus: small-molecule microarray binders of probe aLefty2, primary screen, biochemical, biotinylated probe, 635/667 nm fluorescence (AID 1094).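 Further: score merges spot fluorescence near 667 nm with spot signal-to-noise ratio.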 Conditions: higher = more signal.
Assay [8] has as its system Noggin (protein binding on small-molecule microarray). Put plainly: Noggin binders on small-molecule microarray, primary screen, biochemical, 635/667 nm fluorescence (AID 1095).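 Further: score merges 667 nm feature fluorescence with signal to noise over triplicate slides.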 The following applies: 635 nm fluorescence, higher = more signal.
Assay [9] has as its target Neurogenic locus notch homolog protein 3 (Homo sapiens) (UniProt Q9UM47). The experiment in a line: NOTCH3 binders on small-molecule microarray, primary screen, biochemical, 635/667 nm fluorescence (AID 1096). Conditions: NOTCH3 binding, 635 nm fluorescence, higher = more signal.
The nature of assay [10]: small-molecule microarray binders of probe aEGFR, primary screen, biochemical, biotinylated probe, 635/667 nm fluorescence (AID 1097).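 Further: probe is a biotinylated anti-EGFR antibody binding compounds printed on slides; score combines fluorescence near 667 nm and signal to noise of each spot.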 The following applies: higher = more signal.
In assay [11] the test system is Plasmodium falciparum Sir2 (PF13_0152, Sir2A). The experiment in a line: pfSir2 binders on small-molecule microarrays, primary screen, biochemical, small-molecule microarray, 635 nm fluorescence (AID 1098).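 Further: score merges spot fluorescence intensity with its signal-to-noise ratio.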 Conditions: small-molecule microarray binding, fluorescence 635 nm; higher = more signal.
Assay [12] can be described thus: small-molecule microarray binders of probe aDKK1, primary screen, biochemical, biotinylated probe, 635/667 nm fluorescence (AID 1099).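 Further: score merges 667nm spot fluorescence with signal to noise across triplicate slides; reference of the scale not given here.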 The following applies: higher = more signal.
Assay [13] can be described thus: small-molecule microarray binders of probe aCHRDL2, primary screen, biochemical, biotinylated probe, 635/667 nm fluorescence (AID 1100). Conditions: higher = more signal.
Assay [14] can be described thus: splicing luciferase reporter signal modulators, primary screen, spliceosome inhibition project, cell-based, HEK293, splice +/- reporter (AID 1101).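 Further: HEK293 cells carrying a splicing-competent luciferase reporter gene; test concentration not given here.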 Conditions: luminescence, 24 h, higher = more signal, called active from +8 up or from −8 down. In general terms: Reporter assays use an easily measured gene product as a stand-in for the process of interest.
Assay [15] concerns the target Fibroblast growth factor 10 (Homo sapiens) (UniProt O15520). Put plainly: FGF10 binders on small-molecule microarrays, primary screen, biochemical, small-molecule microarray, 635 nm fluorescence (AID 1102). The following applies: FGF10 binding, fluorescence 635 nm, higher = more signal.
Assay [16] deals with glycogen synthase kinase-3 (GSK3A per assay name; protocol says GSK3B). Put plainly: GSK3 binders on small-molecule microarrays, primary screen, biochemical, small-molecule microarray, 635 nm fluorescence, GSK3A (AID 1103). Further: the record names both GSK3A and GSK3B. Conditions: small-molecule microarray binding, fluorescence 635 nm; higher = more signal.
Assay [17] deals with Epidermal growth factor receptor (Homo sapiens) (UniProt P00533). Put plainly: EGFR binders on small-molecule microarrays, primary screen, biochemical, small-molecule microarray, 635 nm fluorescence (AID 1104).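 Further: score merges 667 nm emission intensity with spot signal to noise over triplicate slides.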 Conditions: EGFR binding, higher = more signal.
Assay [18] addresses Follistatin-related protein 3 (Homo sapiens) (UniProt O95633). Put plainly: FSTL3 binders on small-molecule microarrays, primary screen, biochemical, small-molecule microarray, 635 nm fluorescence (AID 1105).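 Further: score merges emission near 667 nm and signal to noise per printed spot across three slides.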 The following applies: FSTL3 binding, higher = more signal.
The target in assay [19] is Dickkopf-related protein 1 (Homo sapiens) (UniProt O94907). The experiment in a line: DKK1 binders on small-molecule microarrays, primary screen, biochemical, small-molecule microarray, 635 nm fluorescence scan (AID 1106).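 Further: score merges emission near 667 nm with signal to noise over three replicate slides.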 The following applies: DKK1 binding, higher = more signal.
The test system of assay [20] is Inhibin beta A chain (activin A). Put plainly: INHBA (activin A) binders on microarrays, primary screen, biochemical, small-molecule microarray, 635 nm fluorescence scan (AID 1107).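 Further: mouse activin A protein probed at 4.33 µg/mL on printed slides; score merges bound-protein fluorescence near 667 nm with spot signal-to-noise.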 Conditions: small-molecule microarray binding, higher = more signal.

SMILES strings stand for the structures. Calls of active or inactive are those of the source.

Follistatin-related protein 3 (Homo sapiens), sequence (O95633 whole entry, looked up): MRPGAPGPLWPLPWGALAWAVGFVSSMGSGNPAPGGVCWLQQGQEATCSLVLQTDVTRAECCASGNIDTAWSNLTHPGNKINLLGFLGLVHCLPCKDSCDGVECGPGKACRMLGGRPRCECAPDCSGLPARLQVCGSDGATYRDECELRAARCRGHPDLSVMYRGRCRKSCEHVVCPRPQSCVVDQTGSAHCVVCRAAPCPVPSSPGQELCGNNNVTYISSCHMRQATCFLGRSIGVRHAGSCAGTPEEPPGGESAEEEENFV
Torsin-1A-interacting protein 2 (Homo sapiens), sequence (Q8NFQ8 whole entry, looked up): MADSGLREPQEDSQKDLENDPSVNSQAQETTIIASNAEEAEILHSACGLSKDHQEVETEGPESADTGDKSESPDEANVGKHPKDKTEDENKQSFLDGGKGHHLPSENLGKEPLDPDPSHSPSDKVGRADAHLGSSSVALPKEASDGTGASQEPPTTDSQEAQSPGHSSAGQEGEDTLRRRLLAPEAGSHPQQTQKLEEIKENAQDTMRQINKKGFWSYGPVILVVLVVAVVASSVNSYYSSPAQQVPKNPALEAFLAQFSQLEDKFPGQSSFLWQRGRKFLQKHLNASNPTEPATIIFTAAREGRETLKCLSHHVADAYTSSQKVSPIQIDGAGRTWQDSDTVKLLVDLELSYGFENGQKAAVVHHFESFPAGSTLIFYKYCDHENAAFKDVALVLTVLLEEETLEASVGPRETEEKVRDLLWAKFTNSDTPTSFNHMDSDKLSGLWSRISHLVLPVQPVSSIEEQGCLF
Dickkopf-related protein 1 (Homo sapiens), sequence (O94907 whole entry, looked up): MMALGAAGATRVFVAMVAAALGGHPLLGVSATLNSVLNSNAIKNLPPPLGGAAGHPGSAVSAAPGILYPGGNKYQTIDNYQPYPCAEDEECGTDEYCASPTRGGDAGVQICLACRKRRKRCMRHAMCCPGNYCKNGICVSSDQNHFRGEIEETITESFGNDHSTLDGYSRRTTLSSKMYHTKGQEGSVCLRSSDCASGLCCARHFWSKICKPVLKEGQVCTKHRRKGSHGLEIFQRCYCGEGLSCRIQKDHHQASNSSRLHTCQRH
Fibroblast growth factor 10 (Homo sapiens), sequence (O15520 whole entry, looked up): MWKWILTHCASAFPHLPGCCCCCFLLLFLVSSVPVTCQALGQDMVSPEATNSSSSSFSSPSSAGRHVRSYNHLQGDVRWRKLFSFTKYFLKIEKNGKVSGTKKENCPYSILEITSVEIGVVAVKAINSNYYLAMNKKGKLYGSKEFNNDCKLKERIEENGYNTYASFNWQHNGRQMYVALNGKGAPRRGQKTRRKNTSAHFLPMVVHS
Neurogenic locus notch homolog protein 3 (Homo sapiens), sequence (Q9UM47 whole entry, looked up): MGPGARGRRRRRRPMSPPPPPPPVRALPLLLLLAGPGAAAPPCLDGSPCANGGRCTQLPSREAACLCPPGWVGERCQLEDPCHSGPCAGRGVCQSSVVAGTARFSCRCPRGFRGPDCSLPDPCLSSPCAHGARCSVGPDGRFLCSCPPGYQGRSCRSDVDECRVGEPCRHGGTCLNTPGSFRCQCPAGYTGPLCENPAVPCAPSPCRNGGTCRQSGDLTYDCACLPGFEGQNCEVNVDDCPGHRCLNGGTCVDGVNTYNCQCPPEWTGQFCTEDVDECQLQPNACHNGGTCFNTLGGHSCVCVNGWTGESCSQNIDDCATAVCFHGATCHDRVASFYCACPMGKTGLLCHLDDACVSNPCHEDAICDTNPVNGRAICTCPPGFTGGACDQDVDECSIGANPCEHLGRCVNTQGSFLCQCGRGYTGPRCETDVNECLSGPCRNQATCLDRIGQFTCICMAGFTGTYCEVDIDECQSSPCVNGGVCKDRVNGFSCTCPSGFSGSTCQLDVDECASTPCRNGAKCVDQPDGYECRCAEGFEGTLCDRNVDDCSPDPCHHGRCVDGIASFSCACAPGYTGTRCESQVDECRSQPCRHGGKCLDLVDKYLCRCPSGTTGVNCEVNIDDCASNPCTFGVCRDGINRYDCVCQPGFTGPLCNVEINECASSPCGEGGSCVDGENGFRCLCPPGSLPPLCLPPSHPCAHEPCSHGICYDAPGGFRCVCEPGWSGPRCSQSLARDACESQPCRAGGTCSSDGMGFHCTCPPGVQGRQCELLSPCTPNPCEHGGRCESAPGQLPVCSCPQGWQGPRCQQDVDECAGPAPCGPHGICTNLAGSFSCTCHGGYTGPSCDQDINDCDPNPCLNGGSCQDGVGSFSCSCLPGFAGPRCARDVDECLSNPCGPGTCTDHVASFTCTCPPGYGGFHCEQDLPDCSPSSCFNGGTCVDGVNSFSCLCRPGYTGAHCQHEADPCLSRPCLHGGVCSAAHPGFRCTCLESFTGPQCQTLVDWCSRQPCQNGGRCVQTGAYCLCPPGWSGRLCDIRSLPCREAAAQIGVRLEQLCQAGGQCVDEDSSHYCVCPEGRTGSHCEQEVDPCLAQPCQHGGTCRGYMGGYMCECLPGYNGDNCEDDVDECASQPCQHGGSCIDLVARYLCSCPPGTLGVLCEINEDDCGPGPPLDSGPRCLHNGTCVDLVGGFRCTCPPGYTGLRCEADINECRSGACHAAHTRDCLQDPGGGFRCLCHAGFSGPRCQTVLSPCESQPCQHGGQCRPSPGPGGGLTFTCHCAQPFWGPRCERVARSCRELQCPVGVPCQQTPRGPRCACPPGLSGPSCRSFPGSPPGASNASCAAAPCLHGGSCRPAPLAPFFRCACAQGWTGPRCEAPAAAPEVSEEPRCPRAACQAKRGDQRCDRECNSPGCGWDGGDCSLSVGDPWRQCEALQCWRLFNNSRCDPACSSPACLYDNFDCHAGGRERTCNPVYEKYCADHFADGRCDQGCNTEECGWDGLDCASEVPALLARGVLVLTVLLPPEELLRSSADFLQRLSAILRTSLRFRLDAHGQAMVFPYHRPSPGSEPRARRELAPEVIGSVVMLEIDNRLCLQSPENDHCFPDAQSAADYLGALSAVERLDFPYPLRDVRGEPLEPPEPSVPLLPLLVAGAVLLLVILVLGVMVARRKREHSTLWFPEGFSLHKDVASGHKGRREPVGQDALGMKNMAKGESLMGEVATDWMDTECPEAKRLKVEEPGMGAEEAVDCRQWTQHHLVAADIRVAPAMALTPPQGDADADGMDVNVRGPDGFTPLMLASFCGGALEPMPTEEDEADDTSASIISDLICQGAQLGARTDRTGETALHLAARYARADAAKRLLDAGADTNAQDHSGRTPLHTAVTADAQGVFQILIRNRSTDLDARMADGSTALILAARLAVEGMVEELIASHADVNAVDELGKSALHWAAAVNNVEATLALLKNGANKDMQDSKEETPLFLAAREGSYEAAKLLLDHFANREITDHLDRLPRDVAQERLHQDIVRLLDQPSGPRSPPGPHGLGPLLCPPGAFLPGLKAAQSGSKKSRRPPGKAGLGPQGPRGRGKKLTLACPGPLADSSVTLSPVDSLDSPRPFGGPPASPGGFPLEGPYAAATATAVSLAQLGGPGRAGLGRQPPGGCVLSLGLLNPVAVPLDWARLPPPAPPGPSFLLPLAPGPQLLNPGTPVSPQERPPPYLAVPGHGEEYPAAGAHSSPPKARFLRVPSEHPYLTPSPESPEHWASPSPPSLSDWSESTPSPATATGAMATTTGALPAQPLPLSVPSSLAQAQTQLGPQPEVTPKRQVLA
Epidermal growth factor receptor (Homo sapiens), sequence (P00533 whole entry, looked up): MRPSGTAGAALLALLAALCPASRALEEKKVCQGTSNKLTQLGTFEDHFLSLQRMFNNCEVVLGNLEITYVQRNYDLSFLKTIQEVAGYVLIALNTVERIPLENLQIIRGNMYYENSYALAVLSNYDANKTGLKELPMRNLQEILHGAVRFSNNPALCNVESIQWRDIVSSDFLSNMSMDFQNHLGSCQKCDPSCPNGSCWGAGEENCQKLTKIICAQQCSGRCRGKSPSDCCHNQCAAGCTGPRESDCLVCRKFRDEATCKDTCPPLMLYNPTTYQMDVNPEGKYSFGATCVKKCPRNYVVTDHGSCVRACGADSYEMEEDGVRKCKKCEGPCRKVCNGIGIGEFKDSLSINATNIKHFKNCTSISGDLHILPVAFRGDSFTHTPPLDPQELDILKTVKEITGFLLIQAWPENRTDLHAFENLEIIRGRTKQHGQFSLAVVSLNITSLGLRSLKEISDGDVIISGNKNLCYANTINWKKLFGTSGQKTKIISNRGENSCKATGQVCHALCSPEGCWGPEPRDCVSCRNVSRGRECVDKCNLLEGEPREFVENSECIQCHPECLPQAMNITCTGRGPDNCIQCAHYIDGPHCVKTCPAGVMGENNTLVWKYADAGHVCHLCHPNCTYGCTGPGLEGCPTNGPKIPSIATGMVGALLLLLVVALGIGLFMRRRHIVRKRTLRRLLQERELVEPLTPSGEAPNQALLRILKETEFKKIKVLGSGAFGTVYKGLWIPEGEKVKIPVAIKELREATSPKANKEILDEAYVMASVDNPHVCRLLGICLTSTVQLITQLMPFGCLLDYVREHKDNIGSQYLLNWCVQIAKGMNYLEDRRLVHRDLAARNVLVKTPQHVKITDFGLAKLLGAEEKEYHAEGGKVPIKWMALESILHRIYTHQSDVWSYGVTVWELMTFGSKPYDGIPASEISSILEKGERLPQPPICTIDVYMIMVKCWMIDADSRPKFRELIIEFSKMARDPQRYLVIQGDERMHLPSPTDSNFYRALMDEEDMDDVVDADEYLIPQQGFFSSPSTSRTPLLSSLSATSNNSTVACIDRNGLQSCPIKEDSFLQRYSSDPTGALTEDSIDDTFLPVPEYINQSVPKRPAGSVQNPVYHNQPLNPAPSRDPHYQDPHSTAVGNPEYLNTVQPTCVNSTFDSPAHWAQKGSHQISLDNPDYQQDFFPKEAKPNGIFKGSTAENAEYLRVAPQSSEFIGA

For the compound `O=C1C2C=CC(C(O)c3ccc(Br)cc3)N(n3cnnc3)C2C(=O)N1Cc1ccccc1` (stereo not given), the composite z-score in [1] was determined as 1.56; in assay [5] it was 2.83; in assay [7], 0.126; in assay [8] it was 0.57; in assay [9], 1.03; in assay [10], 0.115. For the same compound, the composite z-score stood at 1.11 in [11]; 0.578 in assay [12]; 0.479 in [13]; 0.946 in [15]; 1.07 in assay [16]; 0.406 in assay [17]. Also, the composite z-score in assay [18] is 0.819; in assay [19], 0.0363; in assay [20], -0.0003. Besides, the z-score was -26.6 (active) in assay [2]; -16 (active) in assay [3]; 0.881 (inactive) in assay [4]; -0.415 (inactive) in assay [6]; 0.696 (inactive) in assay [14].
On to `O=C(NCC(F)(F)F)[C@@H]1c2ccccc2C(=O)N(Cc2ccccc2)[C@H]1c1ccc(CO)cc1`, for which the composite z-score in assay [1] is 1.04; in assay [5] it was 2.35; in assay [7] it was -0.0192; in assay [8], -1.34; in assay [9] it was -0.612; in assay [10], -0.194. The composite z-score is 1.68 in assay [11]; 0.443 in assay [12]; 1.05 in assay [13]; -0.308 in assay [15]; -0.409 in assay [16]; -1.31 in assay [17]. Moreover, the composite z-score in assay [18] is -1.12; in [19] it was -1.46; in [20], -0.296. The z-score was -0.526 (inactive) in assay [2]; 0.0532 (inactive) in assay [3]; 0.13 (inactive) in assay [4]; 0.544 (inactive) in assay [6]; 0.999 (inactive) in [14].
Consider `O[C@@H](Cc1ccccc1)[C@@H](/C=C/c1ccccc1)NCc1ccccc1Br`, for which the composite z-score in assay [1] is -0.995; in assay [5] it was -0.557; in assay [7], 0.0372; in assay [8], -1.34; in assay [9] it was -0.707; in assay [10], -0.348. Further, the composite z-score in assay [11] is -1.01; in assay [12], 0.151; in assay [13] it was 1.16; in [15], -1.98; in [16], -1.45; in [17], -1.37. Also, the figures for the composite z-score in assay [18], in assay [19] and in [20] were -2.06, -1.42 and 0.52, respectively. For the same compound, the z-score in [2] is 0.0419 (inactive); in assay [3] it was -11.4 (active); in assay [4], -1.54 (inactive); in assay [6], 0.908 (inactive); in assay [14], 0.761 (inactive).
As for `[N-]=[N+]=NCc1ccccc1C[C@@]1(C(=O)NCc2ccccc2)N=C(c2ccc(OCCCO)cc2)O[C@@H]1c1ccccc1CN=[N+]=[N-]`, the composite z-score in assay [1] is 1.57; in [5], 3.25; in [7], 0.395; in assay [8], 0.234; in [9] it was 0.756; in assay [10] it was 0.0157. Also, the composite z-score in assay [11] was 1.39; in assay [12], 1.09; in assay [13], 1.06; in assay [15] it was 0.639; in assay [16], 1.13; in assay [17] it was -0.286. In addition, the composite z-score was -0.0894 in assay [18], -0.242 in assay [19] and 0.123 in [20]. Besides, the z-score was -1.34 (inactive) in [2]; 0.0392 (inactive) in [3]; 36 (active) in [4]; 1.16 (inactive) in assay [6]; 0.48 (inactive) in [14].
For `CN1C(=O)C2C=CC(C(O)C(C)(C)C)N(Nc3ccccc3)C2C1=O` (stereo not given), the composite z-score is -0.316 in assay [1]; 3.16 in assay [5]; -0.266 in assay [7]; -0.611 in [8]; -0.784 in [9]; -0.19 in [10]. Besides, the composite z-score in assay [11] was 1.24; in assay [12], -0.108; in assay [13], 0.211; in [15] it was -0.0353; in assay [16], -0.0258; in assay [17], -0.639. Further, the figures for the composite z-score in assay [18], in [19] and in [20] were -0.543, -0.406 and 0.941, respectively. For the same compound, the z-score in [2] was 0.392 (inactive); in assay [3] it was 1 (inactive); in assay [4], 0.949 (inactive); in assay [6] it was -0.971 (inactive); in assay [14] it was 1.06 (inactive).
Take `C=C(C(=O)CC[C@@H](OC(=O)c1cccnc1)c1ccc(OCCO)cc1)C(C)C`: the composite z-score in assay [1] is 1.57; in assay [5] it was 0.111; in assay [7], -0.209; in [8], 1.58; in assay [9], 0.344; in assay [10], -0.0972. In addition, the composite z-score was 0.603 in assay [11]; -0.312 in [12]; -0.188 in assay [13]; 0.922 in assay [15]; 0.154 in assay [16]; -0.255 in [17]. Also, the composite z-score in [18] is 0.802; in assay [19], 0.906; in assay [20] it was 0.223. Also, the z-score in assay [2] was -24.3 (active); in assay [3], -20.5 (active); in assay [4], -4.75 (inactive); in assay [6] it was -0.808 (inactive); in [14], -0.255 (inactive).
